About 83,000 compounds went through this panel and 20% of them were active in at least one assay; those are over-represented in the sample as a whole.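 Growth was measured after 48 h exposure to one concentration of compound in 96-well plates. Values under 10 count as active.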 The source made the active and inactive calls.
Key:
Experiment in all cases: NCI-60 one-dose screen, 48 h (100 = growth as untreated, 0 = no growth, -100 = all killed)
Conditions in all cases: 10 µM unless noted
[1] = tested on: SK-MEL-2 melanoma
[2] = tested on: EKVX NSCLC
[3] = tested on: SN12C renal
[4] = tested on: UO-31 renal
[5] = tested on: TK-10 renal
[6] = tested on: ACHN renal
[7] = tested on: A498 renal
[8] = tested on: CCRF-CEM leukemia
[9] = tested on: MOLT-4 leukemia
[10] = tested on: SR leukemia
[11] = tested on: RPMI-8226 leukemia
[12] = tested on: OVCAR-8 ovarian
[13] = tested on: OVCAR-5 ovarian
[14] = tested on: OVCAR-4 ovarian
[15] = tested on: SK-OV-3 ovarian
[16] = tested on: IGROV1 ovarian
[17] = tested on: OVCAR-3 ovarian
[18] = tested on: HS 578T breast
[19] = tested on: NCI/ADR-RES ovarian
[20] = tested on: CAKI-1 renal

Measured: growth

Nc1c(C(=O)Nc2c(Cl)cccc2Cl)sc2nc3c(cc12)C(=O)CCC3
inactive: [1] 27.3% | [2] 76% | [3] 47.6% | [4] 48.3% | [5] 59.5% | [6] 50.9% | [8] 54.8% | [9] 65.3% | [10] 36.4% | [11] 65.5% | [12] 62.7% | [13] 86.5% | [14] 65.6% | [15] 32.2% | [16] 71.9% | [17] 11.2% | [18] 13.4% | [19] 17.1%
active: [7] 2.03%

C=C1C(=O)O[C@H]2[C@H]1CC/C(COC(=O)N[C@H](Cc1c[nH]c3ccccc13)C(=O)OC)=C\CC[C@@]1(C)O[C@@H]21
active: [4] -4.81% | [6] -17.7% | [8] 2.23% | [9] 4.53% | [10] 3.67% | [11] 2.85% | [17] -21.9%
inactive: [1] 70.4% | [2] 63.6% | [3] 41.7% | [5] 25.8% | [7] 83% | [12] 50.5% | [13] 98.6% | [14] 61.4% | [15] 96.2% | [16] 16.5% | [18] 81.1% | [19] 87.2%

COC(=O)[C@]12CC[C@@H](C)[C@H](C)[C@@H]1C1=CC[C@@H]3[C@@]4(C)C[C@@H](OC(C)=O)[C@H](OC(C)=O)[C@@](C)(COC(C)=O)[C@@H]4[C@H](O)C[C@@]3(C)[C@]1(C)CC2
active: [1] -2.42% | [5] -1.29% | [7] 5.15% | [9] 3.95% | [10] 2.75% | [11] 5.96%
inactive: [2] 10.7% | [3] 11% | [4] 10.9% | [6] 11.8% | [8] 12% | [12] 16.9% | [13] 34.6% | [14] 19.3% | [16] 36.7% | [17] 15% | [18] 35.9% | [19] 10.5%

CCCCC[C@H]1C/C=C2/C(=O)C(Cl)=C[C@@H]2C/C=C\CCCC(=O)O[C@@H](CCCCC)C/C=C2/C(=O)C(Cl)=C[C@@H]2C/C=C\CCCC(=O)O1
active: [1] -46% | [2] 5.48% | [3] -42.2% | [4] -89.9% | [5] -20.2% | [6] -93% | [7] -77.4% | [8] 0.433% | [9] 3.32% | [10] -7.23% | [11] -13.6% | [12] -13.9% | [13] -44.4% | [16] -44.4% | [17] -82.7%
inactive: [14] 16% | [18] 32.4% | [19] 19.8%

Cn1cc(-c2csc(-c3cn(CCCN4CCCCC4)c4ccc(Br)cc34)n2)c2cccnc21
inactive: [1] 37% | [2] 49.6% | [5] 26.7% | [7] 79.1% | [13] 30.8% | [14] 32.3% | [15] 75.2% | [18] 60.8% | [19] 19.9%
active: [3] -31.3% | [4] -93.9% | [6] -61.1% | [8] -23.8% | [9] -46.3% | [10] -48.9% | [11] -35.3% | [12] -16.4% | [16] -20.1% | [17] -75.6%

CC(C)=CCC[C@](C)(O)[C@H]1CC[C@]2(C)[C@@H]1CC[C@@H]1[C@@]3(C)C/C(=C/c4ccc(Br)cc4)C(=O)C(C)(C)[C@@H]3CC[C@]12C
inactive: [1] 113% | [2] 94.3% | [3] 88% | [5] 130% | [6] 98.1% | [20] 64.7% | [7] 80.8% | [8] 83.4% | [9] 84.1% | [10] 80.7% | [11] 71.8% | [14] 78.5% | [15] 96.5% | [16] 101% | [17] 87.5% | [18] 92.2% | [19] 98.2%

CCN1CCN(C(=O)[C@]23CC[C@@H](C)[C@H](C)[C@H]2C2=CC[C@@H]4[C@@]5(C)C/C(=C/c6cccc(OC)c6OC)C(=O)C(C)(C)[C@@H]5CC[C@@]4(C)[C@]2(C)CC3)CC1
inactive: [1] 84.6% | [2] 27.7% | [3] 43.2% | [5] 95.9% | [6] 41.9% | [20] 31.4% | [7] 77.7% | [8] 30.2% | [9] 10.1% | [11] 15.4% | [12] 50.3% | [13] 67.8% | [14] 24.5% | [15] 68.6% | [16] 60.7% | [17] 31.2% | [18] 67.6% | [19] 35.3%
active: [10] 5.2%

C=C1CC[C@@H](C(=O)OC)Cc2nc(C)ccc21
inactive: [1] 103% | [2] 99.8% | [3] 96.4% | [5] 101% | [6] 103% | [20] 90.9% | [7] 106% | [8] 102% | [9] 101% | [10] 95.7% | [11] 100% | [13] 98.4% | [14] 103% | [15] 109% | [16] 107% | [17] 119% | [18] 107% | [19] 98.5%

Reference: PubChem BioAssay (NCI)
